From PubChem BioAssay (NCI) come the findings set out here.

About 83,000 compounds went through this panel and 20% of them were active in at least one assay; those are over-represented in the sample as a whole.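 Assay: single dose, 48 h. Readout: percent growth (0 = no net growth; negative = cell death). Active: <10.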 Activity calls are given as the source filed them.

One assay deals with OVCAR-5 ovarian. The assay is described as follows: NCI-60 one-dose screen, 48 h (100 = growth as untreated, 0 = no growth, -100 = all killed). The settings on record: 1 µM.
Consider `CC/C(=C(/c1ccc(O)cc1)c1ccc(OCCN(C)C(=O)COCCOCCNC(=O)c2ccc3c(c2)CN([C@@H]2CCC(=O)NC2=O)C3=O)cc1)c1ccccc1`, for which the growth was 96% (inactive).
As to `CC/C(=C(/c1ccc(O)cc1)c1ccc(OCCN(C)C(=O)CCOCCNC(=O)Cc2ccc3c(c2)CN([C@@H]2CCC(=O)NC2=O)C3=O)cc1)c1ccccc1`, the growth was 97.5% (inactive).
Turning to `CC/C(=C(/c1ccc(O)cc1)c1ccc(OCCN(C)C(=O)COCCOCCNC(=O)Cc2ccc3c(c2)CN([C@@H]2CCC(=O)NC2=O)C3=O)cc1)c1ccccc1`, the growth was 95.3% (inactive).
For `CC/C(=C(\c1ccc(O)cc1)c1ccc(OCCNC)cc1)c1ccccc1`, the growth is 97.8% (inactive).
Turning to `CC/C(=C(\c1ccc(O)cc1)c1ccc(OCCN(C)C(=O)CCOCCNC(=O)c2ccc3c(c2)CN([C@@H]2CCC(=O)NC2=O)C3=O)cc1)c1ccccc1`, the growth is 93.4% (inactive).
On the same count and under the same terms, then `CC/C(=C(\c1ccc(O)cc1)c1ccc(OCCN(C)C(=O)COCCNC(=O)Cc2ccc3c(c2)CN([C@@H]2CCC(=O)NC2=O)C3=O)cc1)c1ccccc1`, with 94.7% (inactive).

The same assay, now with this note: 10 µM.
With `CC/C(=C(/c1ccc(O)cc1)c1ccc(OCCN(C)C(=O)COCCOCCNC(=O)c2ccc3c(c2)CN([C@@H]2CCC(=O)NC2=O)C3=O)cc1)c1ccccc1`, the growth was 86.8% (inactive).
Still for that read-out and setting: then `CC/C(=C(/c1ccc(O)cc1)c1ccc(OCCN(C)C(=O)CCOCCNC(=O)Cc2ccc3c(c2)CN([C@@H]2CCC(=O)NC2=O)C3=O)cc1)c1ccccc1`, with 86.7% (inactive); and `CC/C(=C(/c1ccc(O)cc1)c1ccc(OCCN(C)C(=O)COCCOCCNC(=O)Cc2ccc3c(c2)CN([C@@H]2CCC(=O)NC2=O)C3=O)cc1)c1ccccc1`, with 86.6% (inactive); and `CC/C(=C(\c1ccc(O)cc1)c1ccc(OCCNC)cc1)c1ccccc1`, with 106% (inactive).
Still for that read-out and setting: the result for `CC/C(=C(\c1ccc(O)cc1)c1ccc(OCCN(C)C(=O)CCOCCNC(=O)c2ccc3c(c2)CN([C@@H]2CCC(=O)NC2=O)C3=O)cc1)c1ccccc1` reads 79.5% (inactive); that for `CC/C(=C(\c1ccc(O)cc1)c1ccc(OCCN(C)C(=O)COCCNC(=O)Cc2ccc3c(c2)CN([C@@H]2CCC(=O)NC2=O)C3=O)cc1)c1ccccc1`, 65.5% (inactive).
